# Hits are enriched below; roughly 4.7% of the tested compounds scored in any of these assays.
# TRHR ag – qHTS for Small Molecule Agonists and Allosteric Enhancers of Human TRH Receptor: Primary Screen for Agonists. Thyrotropin-releasing hormone receptor (Homo sapiens), P34981. TRHR cells, calcium flux fluo-8, FDSS agonist mode. activation, % at 2 µM. 360,000 tested, 0.18% active; note: 0% is about no effect
# Target sequence (P34981 whole entry, looked up): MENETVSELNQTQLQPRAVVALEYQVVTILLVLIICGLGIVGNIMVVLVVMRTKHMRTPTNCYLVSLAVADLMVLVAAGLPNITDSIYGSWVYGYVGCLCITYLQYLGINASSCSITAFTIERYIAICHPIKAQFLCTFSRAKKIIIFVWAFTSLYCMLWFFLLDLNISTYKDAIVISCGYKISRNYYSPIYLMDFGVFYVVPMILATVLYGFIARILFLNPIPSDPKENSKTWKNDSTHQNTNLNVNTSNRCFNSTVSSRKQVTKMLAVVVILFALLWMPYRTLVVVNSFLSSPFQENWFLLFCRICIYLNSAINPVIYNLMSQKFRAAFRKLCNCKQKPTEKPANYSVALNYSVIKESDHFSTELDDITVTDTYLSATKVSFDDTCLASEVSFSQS
#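 Fluo-8-loaded TRHR cells; 10 s baseline, compound added, kinetic Ca2+ fluorescence read 1/s, agonist mode.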
# D1 antagonist – Antagonist of Human D 1 Dopamine Receptor: qHTS; HEK293 TREx D1 cells, calcium flux, dopamine EC80; hits give low values; activity change, negative = inhibition, % at 10 µM; 360,000 tested, 3.2% active; in the data active = activity change below about -30%; note: % is set by controls: 0 for no effect and ±100 for the full control effect
#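 Antagonism measured as reduced calcium response to an EC80 dopamine addition following 180 s compound pre-read; cells were inducible HEK293 Trex D1 plated overnight at 30 C, read kinetically at 1 cycle/sec.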
# D1 potentiator – Potentiators of Human D1 Dopamine Receptor: qHTS. 360,000 tested, 0.036% active. HEK293 TREx D1 cells, calcium flux, dopamine EC20 potentiation. D(1A) dopamine receptor (Homo sapiens), P21728. potentiation, % at 10 µM; in the data active = potentiation above about 30%; note: 0% is about no effect
# D1 agonist – Allosteric Agonists of the Human D1 Dopamine Receptor: qHTS; AID 504660, 2011; HEK293 T-REx D1 cells, calcium flux, agonist mode; D(1A) dopamine receptor (Homo sapiens), P21728; 360,000 tested, 1% active; activation, % at 2 µM; note: 0% is about no effect
#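 Inducible HEK293 T-REx D1 cells, force-coupled to calcium signalling, were plated at 4000 cells/well with tetracycline and held overnight at 30 C. After no-wash calcium dye loading, compound-evoked calcium rise over 180 s flagged agonists.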
# TRHR PAM – qHTS for Small Molecule Agonists and Allosteric Enhancers of Human TRH Receptor: Primary Screen for Enhancers; Thyrotropin-releasing hormone receptor (Homo sapiens), P34981; TRHR cells, fluo-8 calcium fluorescence, EC20 TRH enhancement; enhancement, % at 2 µM; 360,000 tested, 0.66% active; AID 493056, 2011; in the data active = enhancement above about 30%; note: 0% is about no effect
#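 Enhancer read-out: after compound pinning and an initial kinetic agonist-mode read, an EC20 of TRH (10 nM final) was injected and fluo-8 calcium signal (Ex 480/Em 530) followed at 1 s/cycle for 100 cycles in TRHR-expressing cells.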
# Numbers without * were called inactive; nt = no result shown; ! = not confirmed by another sample. Cut-off read from the data, not from the text of the source, unless noted: active = activation above about 30%; inactive = the rest.
SMILES,TRHR ag,D1 antagonist,D1 potentiator,D1 agonist,TRHR PAM
O=C(CN1CCN(C(=O)C2CCN(C(=O)/C=C/c3ccccc3)CC2)CC1)Nc1ccccc1Cl,-1,0,-6,1,12
Cc1ccc(CCNC(=O)c2ccc3[nH]c(C)c(C)c3c2)cc1,0,-44*,-4,0,-3
COc1ccc(-c2nc3ccccc3s2)cc1NC(=O)c1cccc(F)c1,0,-30*,-1,1,-1
COc1cccc2c1C(=O)c1ccc3ccccc3c1C2=O,0,-35*,-2,1,1
Cc1ccc(Nc2nnc(-c3ccc(C)c(S(=O)(=O)N4CCOCC4)c3)c3ccccc23)c(C)c1,-1,-45*,-3,-1,9
Cc1cc2c(n1-c1ccc(C(=O)NCCc3ccc(Cl)cc3)cc1)CCC(C)C2 (stereo not drawn),0,9,-2,2,31*
CC(C)(C)c1ccc(Nc2nc(C#N)nc(NC3CCCC3)n2)cc1,1,-1,4,6,5
Cc1ccc(S(=O)(=O)N2CCOCC2)cc1NC(=O)COC(=O)CCn1c(C)csc1=O,-1,-4,-1,5,-5
CC(C)c1cccc(C2=CC(=O)C[C@H](c3ccc(F)cc3)C2)c1,1,-39*,-14,6,-6
Cc1sc2nc(CSc3ccccc3)nc(N3CCN(C)CC3)c2c1C,1,-42*,-10,4,4
COc1ccc2[nH]cc(C(O)CN3CCN(c4ccccc4F)CC3)c2c1 (stereo not drawn),0,-62*,-15,18,0
O=C(NCc1ccccc1)C1=C[C@H](c2ccc(Br)cc2)C[C@H](OCc2ccc(CO)cc2)O1,-1,2,-3,32*,-6
O=C(COC(=O)CNC(=O)c1ccc(Cl)cc1Cl)Nc1cccc(S(=O)(=O)N2CCCC2)c1,0,-32*,-7,5,-4
COc1cccc(NC(=O)CN(C)C(=O)CSc2ccc3c(c2)OCCO3)c1,0,4,nt,7,-6
Cc1cc(=O)[nH]c(N/N=C/C2=C(N3CCOCC3)C(=C\c3ccc(Cl)cc3)/CC2)n1,1,-23,1,1,3
CCCCN(CC)C(=O)CSc1nc2n[nH]c(C)c2c(=N)n1-c1ccc(CC)cc1,-1,-16,4,4,-6
CCCOC(=O)CN1C(=O)c2ccc(C(=O)OCCC)cc2C1=O,0,-28,-4,0,5
c1cc2c(cc1C1CCCCC1)c1c3n2CCCNC3CCC1 (stereo not drawn),-1,-7,18,122*,-2
Cc1ccccc1NC(=O)CN1C(=O)COc2ccc(Cl)cc21,1,-92*,-9,4,-11
COc1ccc(CCNC(=O)NCc2noc3ccc(C)cc23)c(OC)c1,0,7,-3,2,3
Cc1ccc2ncccc2c1NS(=O)(=O)c1ccccc1,-1,-4,-6,4,15
O=C(NCc1ccncc1)c1cc(F)c(F)cc1Cl,0,-40*,-4,0,-2
O=C(CCOc1ccccc1)N(Cc1cccnc1)c1nc2c(F)cc(F)cc2s1,1,nt,-4,15,-1
CC(Oc1ccc(F)cc1)C(=O)Nc1ccccc1N1CCCCC1 (stereo not drawn),1,54,4,12,-8
CN(C)CC/C=C1\c2cc(F)ccc2CSc2ccccc21,2,-93*,-6,23,-1
SMILES,TRHR ag,D1 antagonist,D1 potentiator,D1 agonist,TRHR PAM
CCN(C(=O)Cc1c(C(=O)O)c(C)cn1C)c1cccc(Cl)c1,0,18,-3,10,-13
O=C(Nc1cccc(-c2ccc(N3CCOCC3)nn2)c1)c1ccccc1,0,15,0,0,4
Cc1ccccc1NC(=S)NCC1CCN(C(C)c2ccccc2)C1 (stereo not drawn),-1,-36*,-4,0,1
O=C(CNC(=O)c1ccccc1F)N/N=C/c1ccc2c(c1)OCO2,0,-15,-3,3,-7
COc1ccc(-c2nonc2NC(=O)c2ccco2)cc1OC,0,-37*,3,1,0
Cc1ccc(NC2=C(Cl)C(=O)OC2OC(=O)c2ccco2)cc1C (stereo not drawn),0,-30*,-8,8,-4
COc1ccc(CNC[C@@H](CCCCN(C)Cc2ccc(OC)cc2)N2C[C@H](c3ccccc3)N(CCc3ccc(Cl)c(Cl)c3)C(=O)C2=O)cc1,0,126,0,39*,7
CCOc1ccc(Nc2oc(/C=C/c3cc(OC)c(OC)c(OC)c3)nc2C#N)cc1,-1,-7,1,1,-4
CC(C)(C)NC(=O)C(=O)N/N=C/c1cccs1,1,-1,-5,1,-3
O=c1c2[nH]c3cccc(Cl)c3c2ncn1CC1CCCO1 (stereo not drawn),-1,-30*,-9,2,-4
O=C(NC(Nc1nc2ccc([N+](=O)[O-])cc2s1)(C(F)(F)F)C(F)(F)F)c1ccccc1Cl,8,-36*,-2,25,-5
CC(C)(C)CC(=O)Nc1nnc(SCC(=O)Nc2ccccc2F)s1,-1,-40*,-7,1,-3
Cc1ccc(OC(=O)c2cc(C)nn2C(C)(C)C)cc1,0,7,-5,1,36*
COc1cccc(N2CCN(C(=O)Cn3c(-c4cccs4)cc4ccccc43)CC2)c1,-1,15,3,3,7
COc1ccc(C(=O)c2ccc(N(C)C)cc2)c(OC)c1,-1,4,3,1,4
CC(=O)Oc1ccc2c(c1)Oc1cc(OC(C)=O)ccc1C21OC(=O)c2ccccc21,106*,4,-1,834*,-20
CCN(CC)CCN(Cc1cc2cc3c(cc2[nH]c1=O)OCCO3)C(=S)NC,0,-31*,-8,-2,-4
COc1cc(NC(=O)C2CCN(C(=O)c3sc4nc[nH]c(=O)c4c3C)CC2)cc(OC)c1OC,0,13,2,0,-6
O=C(Nc1cccc(-n2cnnn2)c1)c1ccc(C(F)(F)F)cc1,1,-32*,-4,4,8
CCc1cccc(-n2c(=O)c3cccnc3n2CC(=O)Nc2ccc(F)c(C)c2)c1,0,14,-4,7,-8
CCC1CN(C(=O)N2CCC(C(=O)NCCc3ccc(C)cc3)CC2)c2ccccc2O1 (stereo not drawn),-1,13,-1,6,-5
O=C(CCc1ccc(S(=O)(=O)NCc2ccccc2)cc1)N1CCN(Cc2ccc3c(c2)OCO3)CC1,0,-27,-6,13,0
COC(CNC(=O)c1ccc(N2CCc3ccccc32)c([N+](=O)[O-])c1)OC,1,-31*,-5,10,-3
C=CCn1c(SCC(=O)N2CCCCC2)nc(O)cc1=O,1,-63*,0,1,-2
CCN(c1ccccc1)c1nnc(NC(=O)Nc2ccc(C)cc2)s1,0,-34*,-3,-2,1
